In PubChem BioAssay one finds fold change permeability data, which are given here for 40 compounds.

Structures are written as SMILES. Calls of active or inactive are those of the source. Rule as the data show it: active = fold change permeability below about 0.7 or above about 1.3; inactive = in between.

A short description of this assay: modulators of brain endothelial barrier permeability, primary screen, cell-based, FITC-avidin fluorescence, HTS (AID 1963498). Also: test concentration not given here. To be noted: actives lie on both sides.
With `CC(C)(CN1C(=O)C(Cl)=C(Cl)C1=O)CN1C(=O)C(Cl)=C(Cl)C1=O`, the fold change permeability is 1.1 (inactive).
In the case of `O=C(O)C1=CCNCC1` it was 1 (inactive); in that of `CCN(CC)CCOC(=O)C1(C2CCCCC2)CCCCC1`, 1.6 (active).
For the compound `N[C@@H](COP(=O)(O)O)C(=O)O`, the fold change permeability was 1 (inactive).
As to `OC(CCN1CCCCC1)(c1ccccc1)C1CC2C=CC1C2` (stereo not given), the fold change permeability was 1.1 (inactive).
As for `CC(=O)CCCCn1c(=O)c2c(ncn2C)n(C)c1=O`, the fold change permeability is 1 (inactive).
Turning to `COc1ccc(/C=C/C(=O)Nc2ccccc2C(=O)O)cc1OC`, the fold change permeability was 1.4 (active).
As for `N=C(N)c1ccc(OCCCCCOc2ccc(C(=N)N)cc2)cc1`, the fold change permeability was 1.1 (inactive).
As to `Cc1nc(Nc2cnn(C3CCNCC3)c2)nc2c1N(C)C(=O)c1cc3ccccc3cc1N2C`, the fold change permeability is 1 (inactive).
Consider `CCOC(=O)c1c(CSc2ccccc2)n(C)c2cc(Br)c(O)c(CN(C)C)c12`, for which the fold change permeability is 1.4 (active).
In the case of `CC(=O)OCC(=O)[C@@]1(O)CC[C@H]2[C@@H]3CCC4=CC(=O)CC[C@]4(C)[C@H]3C(=O)C[C@@]21C`, the fold change permeability is 0.9 (inactive).
Consider `O=C1CCCC(=O)C1C(=O)c1ccc(C(F)(F)F)cc1[N+](=O)[O-]`, for which the fold change permeability is 0.9 (inactive).
Regarding `O=C1Cc2cc(CCN3CCN(c4nsc5ccccc45)CC3)c(Cl)cc2N1`, the fold change permeability was 0.9 (inactive).
Take `C=CC[C@H](N)C(=O)O`: the fold change permeability was 1 (inactive).
In the case of `N#CSCC(=O)c1ccc(O)c(O)c1`, the fold change permeability was 1.1 (inactive).
As for `NC(=O)N1c2ccccc2C=Cc2ccccc21`, the fold change permeability is 1.1 (inactive).
Take `CCOC(=O)c1ccc(C#Cc2ccc3c(c2)C(C)(C)CCS3)nc1`: the fold change permeability was 2.1 (active).
Turning to `CC(C)(C)c1cc(/C=C(\C#N)C(N)=S)cc(C(C)(C)C)c1O`, the fold change permeability was 1.5 (active).
As to `O=C(O)C1CCCNC1` (stereo not given), the fold change permeability is 1.3 (active).
As to `O=C(/C=C/c1ccc(O)cc1)c1ccc(O)cc1O`, the fold change permeability is 1.2 (inactive).
As for `CC(C)(C)NCC(O)c1cc(O)cc(O)c1` (stereo not given), the fold change permeability was 0.8 (inactive).
In the case of `COc1cc(O)cc(CCc2ccc(OC)c(O)c2)c1` it was 1.9 (active); in that of `C[C@H](Cc1ccccc1)Nc1ncnc2c1ncn2[C@@H]1O[C@H](CO)[C@H](O)C1O` (stereo not given in full), 1.3 (active).
Take `Nc1ncnc2c1nc(Br)n2C1OC2COP(=O)(O)O[C@@H]2C1O` (stereo not given in full): the fold change permeability is 1 (inactive).
In the case of `CNCCCC1c2ccccc2C=Cc2ccccc21` it was 1.1 (inactive); in that of `CCN1CCc2nc(N)oc2CC1`, 1.1 (inactive).
`CCC(NC(C)C)C(O)c1ccc(O)c(O)c1` (stereo not given): the fold change permeability was 1.9 (active).
In the case of `CC(C)NCC(O)COc1ccc(COCCOC(C)C)cc1` (stereo not given), the fold change permeability was 0.8 (inactive).
Take `NC(=NCc1ccccc1)NC(=O)c1nc(Cl)c(N)nc1N`: the fold change permeability is 1 (inactive).
`Nc1ncnc2c1nc(Sc1ccc(Cl)cc1)n2C1OC2COP(=O)(O)O[C@@H]2[C@@H]1O` (stereo not given in full): the fold change permeability is 0.9 (inactive).
Take `O=c1cc(-c2cccc3c2Sc2ccccc2S3)oc(N2CCOCC2)c1`: the fold change permeability is 1 (inactive).
As for `CN1CCN(C(=O)c2ccc(-n3nc(-c4ccc(C(=O)O)cc4)cc3-c3cc(C(C)(C)C)cc(C(C)(C)C)c3)cc2)CC1`, the figure is 1 (inactive).
For `Brc1c(Br)c(Br)c2[nH]cnc2c1Br`, the fold change permeability is 1.2 (inactive).
`CCN(CC)C(=S)SSC(=S)N(CC)CC`: the fold change permeability was 1.7 (active).
In the case of `CN(C)c1ccccc1CN1CCCN(Cc2ccccc2N(C)C)C1c1ccncc1`, the fold change permeability is 1.1 (inactive).
In the case of `O=C(CCCN1CCC(O)(c2ccc(Cl)cc2)CC1)c1ccc(F)cc1` it was 1.2 (inactive).
`O=c1ccc2ccc(O)c(O)c2o1`: the fold change permeability is 1.2 (inactive).
Take `Cc1ccc(=O)n(-c2ccccc2)c1`: the fold change permeability is 1 (inactive).
On to `CC[C@]1(O)C[C@H]2CN(CCc3c([nH]c4ccccc34)[C@@](C(=O)OC)(c3cc4c(cc3OC)N(C=O)[C@H]3[C@@](O)(C(=O)OC)[C@H](OC(C)=O)[C@]5(CC)C=CCN6CC[C@]43[C@@H]65)C2)C1`, for which the fold change permeability is 2.1 (active).
As for `Clc1ccc(N2CCN(Cc3cc4ccccn4n3)CC2)cc1`, the fold change permeability is 1.3 (active).
